Results filed as inconclusive are left out. Entries that show only a call come without a potency. Calls of active or inactive are those of the source. Calls follow the shape of the dose curve; as a rule, active = well fitted activation curve with a large enough effect in the signal ratio; inconclusive = small, poorly fitted or top-dose-only effect, or effect the other way, or a change in a side signal; inactive = flat fitted curve, though single readings scatter; the % refers to the signal ratio.
Experiment: qHTS assay for small molecule agonists of the antioxidant response element (ARE) signaling pathway (AID 651741)
Details: HepG2 ARE-bla reporter, beta-lactamase FRET ratio, 16 h; series mostly up to 96 µM
Source text: National Center for Advancing Translational Sciences [NCATS]
NIH Chemical Genomics Center [NCGC]
U.S. Environmental Protection Agency [EPA]
National Institutes of Environmental Health Sciences [NIEHS]
National Toxicology Program [NTP]
Oxidative stress has been implicated in the pathogenesis of a variety of diseases ranging from cancer to neurodegeneration. The antioxidant response element (ARE) signaling pathway plays an important role in the amelioration of oxidative stress. The CellSensor ARE-bla HepG2 cell line (Invitrogen) can be used for analyzing the Nrf2/antioxidant response signaling pathway. Nrf2 (NF-E2-related factor 2) and Nrf1 are transcription factors that bind to AREs and activate these genes. The CellSensor ARE-bla Hep G2 cell line contains a beta-lactamase reporter gene under control of the Antioxidant Response Element (ARE) stably integrated into HepG2 cells. The activation of the report gene under culture conditions can be detected by fluorescence intensity. This cell line can be used to screen chemicals in a 1536-well plate format and to identify agonists that induce oxidative stress.
The ARE-bla cells were dispensed at 2,000 cells/5 ul/well in 1536-well black wall/clear bottom plates using a Multidrop dispenser. After the assay plates were incubated at a 37 C/5% CO2 incubator for 5 hours, 23 nL of compounds dissolved in DMSO, positive controls or DMSO only was transferred to the assay plate by a pin tool. The plates were incubated at 37 C for 16 hours. After 1 uL of LiveBLAzer B/G FRET substrate was added using a Flying Reagent Dispenser, the plates were incubated at room temperature for 2 hours, and fluorescence intensity was measured by an Envision plate reader.
Potency is read from the fitted curve at half-maximal effect.

SMILES | Potency
O=S(=O)(O)c1ccc(N=Nc2c(O)ccc3cc(S(=O)(=O)O)ccc23)cc1 | inactive
CC(=O)/C=C/C1C(C)=CCCC1(C)C (stereo not given) | inactive
O=C=NC1CCC(CC2CCC(N=C=O)CC2)CC1 (stereo not given) | inactive
CCCCCCCCCCCCO | inactive
Cl[Si](Cl)(Cl)c1ccccc1 | inactive
CCO[Si](CCC#N)(OCC)OCC | inactive
Oc1ccc(Nc2ccccc2)cc1 | 24.3 µM (active)
CC(COc1ccc(C(C)(C)C)cc1)OS(=O)OCCCl (stereo not given) | 27.3 µM (active)
CC(=O)Nc1ccc(N=Nc2cc(C)ccc2O)cc1 | 17.2 µM (active)
COC(=O)c1ccc(C(=O)OC)cc1 | inactive
C=C(C)C(=O)OCCOC(=O)C(=C)C | inactive
CC(C)=CCC/C(C)=C\CO | inactive
O=c1oc(=O)c2cc3c(=O)oc(=O)c3cc12 | inactive
CN=C(N)NCC1CCOC1 (stereo not given) | 21.7 µM (active)
Nc1nc(N)nc(-c2ccccc2)n1 | inactive
Oc1ccc2ccccc2c1N=Nc1ccccc1 | 3.06 µM (active)
c1cc2ccc3ccc4ccc5cccc6c(c1)c2c3c4c56 | 21.7 µM (active)
CCCCN(CCCC)CCCCCCN(CCCC)CCCC | inactive
O=C(O)C(Oc1ccc(Cl)cc1)Oc1ccc(Cl)cc1 | inactive
Brc1ccc(Br)c(Br)c1 | inactive

SMILES | Potency
CC(C)(C)C1CCC(O)CC1 (stereo not given) | inactive
CS(=O)(=O)c1ccc(Cl)cc1 | inactive
Cc1cc(C)c(N)c(Cl)c1 | inactive
C=CC(=O)OCCOCC(CC)(COCCOC(=O)C=C)COCCOC(=O)C=C | 30.6 µM (active)
CCCCCc1ccc(N)cc1 | inactive
C[Si](Cl)(Cl)[Si](C)(Cl)Cl | inactive
C=CCCCCCCCCCC | inactive
CC(=O)CC(=O)Nc1ccc(C)cc1C | inactive
CCCCC(CC)COP(=O)(O)OCC(CC)CCCC (stereo not given) | 54.5 µM (active)
CCCCCCCC[Si](OCC)(OCC)OCC | inactive
CCCCCCCCCCCCCCO | inactive
CC(C)(C)c1n[nH]c(=O)n(N)c1=O | inactive
Cc1ccc(C(C)(C)C)c(O)c1 | inactive
CCCCC(CC)COC(=O)/C=C\C(=O)OCC(CC)CCCC (stereo not given) | 30.6 µM (active)
CCCCCCCC1CCC(=O)O1 (stereo not given) | inactive
CC1(C)C(=O)N(Cl)C(=O)N1Cl | inactive
Cc1ccc(N)c(S(=O)(=O)O)c1 | 61.1 µM (active)
COC(=O)C(C)Oc1ccc(Oc2ncc(C(F)(F)F)cc2Cl)cc1 (stereo not given) | inactive
O=C(Cl)c1cccc(C(=O)Cl)c1 | inactive
NCCCCCCCCCCCC(=O)O | inactive

Reference: PubChem BioAssay (NCATS)
